Experimental data as given in PubChem BioAssay AID1159580 (chemical genetic matrix, 2015).
Hit rate of the full screen: of about 5,500 compounds, about 2,000 (36%) were called active. Roughly 18% stayed inconclusive and do not appear here. Cut-off read from the data, not from the text of the source: active = normalized growth mostly below about 0.91 (no sharp cut-off); inconclusive = no clear call, values can overlap the other calls; inactive = mostly above about 0.92. The list shows a part of the results.

Test: chemical genetic growth profiling, strain panel (AID 1159580);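 note: tested at 20 µM; growth read once vehicle control cultures reached saturation at 30 °C; 1 = growth at the plate median or of vehicle wells; lower values mean less growth of the strain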
Conditions: S. cerevisiae deletion strains, growth OD

Measured: normalized growth

Oc1cc(O)c2c(c1)OC(c1cc(O)c(O)c(O)c1)C(O)C2c1c(O)cc(O)c2c1OC(c1cc(O)c(O)c(O)c1)C(O)C2c1c(O)cc(O)c2c1OC(c1cc(O)c(O)c(O)c1)C(O)C2 (stereo not given)
inactive: locus YAL013W, strain DEP1, active compounds read low 0.977 | locus YBR021W, strain FUR4, active compounds read low 1.02 | locus YBR229C, strain ROT2, active compounds read low 0.992 | locus YCL029C, strain bik1, active compounds read low 0.999 | locus YDL035C, strain GPR1, active compounds read low 0.889 | locus YDL074C, strain BRE1, active compounds read low 0.846 | locus YDL101C, strain DUN1, active compounds read low 0.913 | locus YDL134C, strain PPH21, active compounds read low 0.937 | locus YDL185W, strain tfp1, active compounds read low 0.973 | locus YDL192W, strain arf1, active compounds read low 0.948 | locus YDR101C, strain arx1, active compounds read low 1.03 | locus YDR150W, strain NUM1, active compounds read low 0.964 | locus YDR162C, strain NBP2, active compounds read low 0.84 | locus YDR318W, strain mcm21, active compounds read low 0.973 | locus YDR388W, active compounds read low 1 | locus YDR502C, strain sam2, active compounds read low 0.979 | locus YEL061C, strain CIN8, active compounds read low 0.933 | locus YER110C, active compounds read low 1.02 | locus YER155C, strain BEM2, active compounds read low 1.02 | locus YER167W, strain BCK2, active compounds read low 1.02 | locus YGL078C, strain dbp3, active compounds read low 1.02 | locus YGL086W, strain mad1, active compounds read low 0.964 | locus YGL248W, strain PDE1, active compounds read low 0.911 | locus YGR078C, strain PAC10, active compounds read low 0.918 | locus YGR135W, strain pre9, active compounds read low 0.912 | locus YGR252W, strain gcn5, active compounds read low 0.963 | locus YHR030C, strain SLT2, active compounds read low 0.972 | locus YHR079C, strain IRE1 (second series), active compounds read low 1.04 | locus YHR094C, strain hxt1, active compounds read low 1.02 | locus YHR200W, strain rpn10, active compounds read low 0.98 | locus YIL066C, strain RNR3, active compounds read low 0.919 | locus YIL073C, strain SPO22, active compounds read low 0.9 | locus YIL125W, strain kgd1, active compounds read low 1.02 | locus YIR030C, strain dcg1, active compounds read low 1 | locus YJL095W, strain BCK1, active compounds read low 0.845 | locus YJL134W, strain LCB3, active compounds read low 0.99 | locus YJL168C, strain set2, active compounds read low 1 | locus YJR043C, strain POL32, active compounds read low 0.857 | locus YKL068W, active compounds read low 1.02 | locus YKL085W, strain MDH1 (second series), active compounds read low 1.01 | locus YKL085W, strain MDH1, active compounds read low 1.01 | locus YKL190W, strain CNB1, active compounds read low 0.961 | locus YKR001C, strain vps1, active compounds read low 0.982 | locus YLR039C, strain RIC1, active compounds read low 0.836 | locus YLR102C, strain apc9, active compounds read low 1.02 | locus YLR262C, strain YPT6, active compounds read low 0.935 | locus YLR268W, strain sec22, active compounds read low 0.96 | locus YLR330W, strain CHS5, active compounds read low 1 | locus YLR342W, strain FKS1 (second series), active compounds read low 0.919 | locus YLR371W, strain rom2, active compounds read low 0.91 | locus YLR418C, strain cdc73, active compounds read low 0.92 | locus YML016C, strain PPZ1, active compounds read low 0.94 | locus YML032C, strain rad52, active compounds read low 1 | locus YML124C, strain tub3, active compounds read low 1.01 | locus YMR078C, strain ctf18, active compounds read low 1.01 | locus YMR223W, strain ubp8, active compounds read low 0.947 | locus YMR307W, strain GAS1, active compounds read low 0.928 | locus YNL067W, strain RPL9B, active compounds read low 0.917 | locus YNL233W, strain BNI4, active compounds read low 0.945 | locus YNL250W, strain rad50, active compounds read low 1 | locus YNL271C, strain bni1, active compounds read low 0.989 | locus YNL298W, strain CLA4, active compounds read low 1.01 | locus YNL307C, strain MCK1, active compounds read low 1.02 | locus YNR052C, strain pop2, active compounds read low 0.952 | locus YOL012C, strain htz1 0.566 | locus YOL147C, strain pex11, active compounds read low 1.01 | locus YOR061W, strain CKA2, active compounds read low 0.931 | locus YOR069W, strain VPS5, active compounds read low 0.976 | locus YOR136W, strain idh2, active compounds read low 1.02 | locus YOR144C, strain elg1, active compounds read low 1 | locus YOR184W, strain ser1, active compounds read low 0.968 | locus YOR316C, strain cot1, active compounds read low 1.01 | locus YPL055C, strain LGE1, active compounds read low 0.886 | locus YPL241C, strain CIN2, active compounds read low 0.974 | locus YPR119W, strain clb2, active compounds read low 1.02 | locus YPR141C, strain kar3, active compounds read low 1 | locus YPR163C, strain tif3, active compounds read low 1.01 | locus YPR167C, strain met16, active compounds read low 0.982 | strain wtn01, active compounds read low 1.01
active: locus YGR229C, strain SMI1, active compounds read low 0.747 | locus YHR129C, strain ARP1, active compounds read low 0.915 | locus YJL187C, strain SWE1 (second series), active compounds read low 0.775 | locus YKL009W, strain mrt4, active compounds read low 1.15 [resistant] | locus YLR058C, strain SHM2, active compounds read low 0.835 | locus YNL322C, strain KRE1, active compounds read low 0.916
